# Measured values published in PubChem BioAssay.
# Where “and” joins values, the source holds several entries; their conditions need not be identical. Equal entries are not always repeated. Calls of active or inactive are those of the source.
# Columns and labels:
# [1] = small molecules captured by biotinylated probe aFSTL3 – biochemical, small-molecule microarray, fluorescence 635/667, stem cell growth factor project, primary screen (AID 1064); conditions: higher = more signal;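 note: measures binding of the biotinylated anti-FSTL3 antibody to printed compounds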
# [2] = binders from COS7 lysate, DM2A8 probe, primary screen, torsin A project, cell lysate, small-molecule microarray, fluorescence 635/667 (AID 1065); conditions: higher = more signal, COS7 lysate expressing mutant human TOR1A
# [3] = small molecules captured by biotinylated probe aFGF2 – biochemical, small-molecule microarray, fluorescence 635/667, stem cell growth factor project, primary screen (AID 1067); conditions: higher = more signal;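 note: measures binding of biotinylated aFGF2 protein to printed compounds on slides; z-score merges feature fluorescence and signal-to-noise across triplicate slides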
# [4] = small molecules captured by biotinylated probe aFGF10 – biochemical, small-molecule microarray, fluorescence 635/667, stem cell growth factor project, primary screen (AID 1071); conditions: higher = more signal;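 note: score merges 667 nm spot intensity and signal to noise from triplicate slides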
# [5] = molecular target: Neurogenic locus notch homolog protein 2 (Homo sapiens) (UniProt Q04721); assay: small molecules binding Notch2 protein – biochemical, small-molecule microarray, 635 nm fluorescence, stem cell growth factors, primary screen (AID 1073); conditions: higher = more signal
# Neurogenic locus notch homolog protein 2 (Homo sapiens), sequence (Q04721 whole entry, looked up, canonical isoform): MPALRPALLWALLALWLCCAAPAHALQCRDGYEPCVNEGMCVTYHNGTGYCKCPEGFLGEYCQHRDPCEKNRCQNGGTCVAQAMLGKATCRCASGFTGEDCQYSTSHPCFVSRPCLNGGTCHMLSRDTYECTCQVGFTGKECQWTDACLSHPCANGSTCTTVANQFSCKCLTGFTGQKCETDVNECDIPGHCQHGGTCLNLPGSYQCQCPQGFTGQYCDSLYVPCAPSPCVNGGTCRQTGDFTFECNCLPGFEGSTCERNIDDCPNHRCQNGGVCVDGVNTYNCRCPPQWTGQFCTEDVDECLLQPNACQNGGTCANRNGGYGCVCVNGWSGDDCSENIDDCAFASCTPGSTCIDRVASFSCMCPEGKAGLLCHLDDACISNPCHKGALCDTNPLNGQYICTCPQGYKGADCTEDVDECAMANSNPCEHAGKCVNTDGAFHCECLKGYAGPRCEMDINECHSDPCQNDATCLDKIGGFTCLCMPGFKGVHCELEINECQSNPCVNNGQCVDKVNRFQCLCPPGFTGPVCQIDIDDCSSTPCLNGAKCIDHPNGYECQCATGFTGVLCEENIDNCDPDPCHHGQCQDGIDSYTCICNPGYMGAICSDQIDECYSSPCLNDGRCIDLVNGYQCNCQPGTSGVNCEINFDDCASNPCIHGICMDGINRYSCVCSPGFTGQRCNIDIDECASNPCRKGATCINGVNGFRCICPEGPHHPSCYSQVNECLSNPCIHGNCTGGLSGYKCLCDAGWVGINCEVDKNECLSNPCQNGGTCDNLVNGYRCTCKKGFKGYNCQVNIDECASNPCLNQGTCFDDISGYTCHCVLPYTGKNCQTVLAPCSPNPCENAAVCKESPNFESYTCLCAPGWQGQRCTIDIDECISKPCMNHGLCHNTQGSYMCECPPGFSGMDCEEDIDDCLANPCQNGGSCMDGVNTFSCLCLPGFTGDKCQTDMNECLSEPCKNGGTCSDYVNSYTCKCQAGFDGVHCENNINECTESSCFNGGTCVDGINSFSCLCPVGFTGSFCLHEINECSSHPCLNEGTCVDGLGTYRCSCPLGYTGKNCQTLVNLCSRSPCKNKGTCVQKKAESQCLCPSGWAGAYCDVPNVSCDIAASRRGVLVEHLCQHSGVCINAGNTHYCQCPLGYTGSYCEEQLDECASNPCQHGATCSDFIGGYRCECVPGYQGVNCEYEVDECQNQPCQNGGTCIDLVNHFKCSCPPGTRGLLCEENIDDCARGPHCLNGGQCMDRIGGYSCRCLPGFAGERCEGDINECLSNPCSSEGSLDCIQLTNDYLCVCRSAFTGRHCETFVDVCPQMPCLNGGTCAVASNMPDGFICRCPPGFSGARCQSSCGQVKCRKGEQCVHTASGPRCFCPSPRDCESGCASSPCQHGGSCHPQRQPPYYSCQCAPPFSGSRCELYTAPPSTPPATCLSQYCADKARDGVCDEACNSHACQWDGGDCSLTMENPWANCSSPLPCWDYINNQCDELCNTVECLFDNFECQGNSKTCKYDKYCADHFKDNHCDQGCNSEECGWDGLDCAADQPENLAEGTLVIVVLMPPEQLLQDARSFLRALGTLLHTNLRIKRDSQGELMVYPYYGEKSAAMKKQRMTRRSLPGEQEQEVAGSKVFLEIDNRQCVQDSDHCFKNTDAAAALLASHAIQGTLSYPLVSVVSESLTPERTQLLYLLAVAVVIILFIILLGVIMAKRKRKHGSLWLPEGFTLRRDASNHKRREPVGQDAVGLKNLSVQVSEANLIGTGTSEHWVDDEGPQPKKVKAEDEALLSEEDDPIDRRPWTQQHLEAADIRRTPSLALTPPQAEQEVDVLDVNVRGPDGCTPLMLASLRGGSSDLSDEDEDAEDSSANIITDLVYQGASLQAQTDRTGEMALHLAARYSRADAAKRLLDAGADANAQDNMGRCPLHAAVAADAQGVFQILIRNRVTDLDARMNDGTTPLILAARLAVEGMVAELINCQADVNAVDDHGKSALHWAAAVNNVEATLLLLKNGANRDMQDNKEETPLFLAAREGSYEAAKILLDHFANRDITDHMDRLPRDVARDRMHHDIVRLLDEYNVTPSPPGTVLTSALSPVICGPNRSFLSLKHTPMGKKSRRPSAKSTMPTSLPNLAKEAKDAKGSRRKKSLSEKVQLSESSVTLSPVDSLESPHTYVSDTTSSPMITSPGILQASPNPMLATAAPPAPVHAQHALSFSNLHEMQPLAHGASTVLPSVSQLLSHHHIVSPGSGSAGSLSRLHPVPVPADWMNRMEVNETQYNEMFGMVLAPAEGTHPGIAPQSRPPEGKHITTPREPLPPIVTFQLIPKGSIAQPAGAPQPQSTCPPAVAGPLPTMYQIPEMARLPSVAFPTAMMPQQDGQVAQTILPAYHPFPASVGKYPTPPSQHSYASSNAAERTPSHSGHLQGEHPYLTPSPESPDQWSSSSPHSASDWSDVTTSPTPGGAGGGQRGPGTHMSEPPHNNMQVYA
# [6] = molecular target: Pro-neuregulin-1, membrane-bound isoform (Homo sapiens) (UniProt Q02297); assay: small molecules binding neuregulin-1 protein – biochemical, small-molecule microarray, fluorescence 635/667, psychiatric disease protein project, primary screen (AID 1075); conditions: NRG1 binding, 635 nm fluorescence, higher = more signal;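 note: score combines 667 nm spot fluorescence with signal to noise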
# Pro-neuregulin-1, membrane-bound isoform (Homo sapiens), sequence (Q02297 whole entry, looked up, the tested form may be a part, canonical isoform): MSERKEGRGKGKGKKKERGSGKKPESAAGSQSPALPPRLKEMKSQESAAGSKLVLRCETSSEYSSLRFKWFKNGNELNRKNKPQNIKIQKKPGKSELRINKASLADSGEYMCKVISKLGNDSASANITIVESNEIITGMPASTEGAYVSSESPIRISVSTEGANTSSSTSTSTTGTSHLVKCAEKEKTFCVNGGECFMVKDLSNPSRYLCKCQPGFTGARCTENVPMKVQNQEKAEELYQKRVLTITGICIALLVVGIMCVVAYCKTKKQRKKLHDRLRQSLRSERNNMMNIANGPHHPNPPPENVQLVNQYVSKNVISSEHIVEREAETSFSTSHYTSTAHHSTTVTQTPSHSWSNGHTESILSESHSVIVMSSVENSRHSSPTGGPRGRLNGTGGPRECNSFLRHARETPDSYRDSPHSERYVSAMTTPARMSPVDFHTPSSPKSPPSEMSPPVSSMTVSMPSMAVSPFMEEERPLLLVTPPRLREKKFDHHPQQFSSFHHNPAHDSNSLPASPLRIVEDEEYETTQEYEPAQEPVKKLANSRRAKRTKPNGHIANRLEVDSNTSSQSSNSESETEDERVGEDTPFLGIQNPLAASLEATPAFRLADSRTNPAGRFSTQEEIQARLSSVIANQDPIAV
# [7] = tested on: Neuregulin-1 EGF-like domain; assay: small molecules binding NRG1 EGF domain – biochemical, small-molecule microarray, 635 nm fluorescence, primary screen (AID 1081); conditions: higher = more signal;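 note: binding of the protein to compounds printed on small-molecule microarray slides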
# [8] = FRG1 expression reporter modulators in myotubes – cell-based, C2C12 myotubes, firefly/Renilla luciferase, luminescence, FRG1 inhibition for FSHD, primary screen (AID 1084); conditions: FRG1 promoter luciferase, higher = more signal, called active from +8 up or from −8 down
# [9] = small molecules captured by biotinylated probe aFST – biochemical, small-molecule microarray, fluorescence 635/667, stem cell growth factor project, primary screen (AID 1086); conditions: higher = more signal;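 note: score merges 667 nm fluorescence with signal-to-noise of each printed compound spot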
# [10] = binders of probe aHhip on microarray, primary screen, stem cell growth factor project, biochemical, small-molecule microarray, fluorescence 635/667 (AID 1087); conditions: higher = more signal;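 note: score merges spot fluorescence at 667nm with spot signal to noise ratio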
SMILES,composite z-score [1],composite z-score [2],composite z-score [3],composite z-score [4],composite z-score [5],composite z-score [6],composite z-score [7],z-score [8],composite z-score [9],composite z-score [10]
CCCCCN1CC=CC23O[C@@H]4C=CCCOC(=O)C4[C@H]2C(=O)N(C(C)CO)[C@@H]3C1=O (stereo not given in full),-1.32 and 1.66,0.852 and -1.23,-0.0341 and -0.148,-0.202 and -0.431,-0.88 and -0.932,1.03 and 1.11,1.54 and 1.32,0.212 (inactive) and 0.0905 (inactive),-0.678 and 0.24,-1.02 and -0.274
COC(=O)[C@@]1(Cc2ccc(F)cc2)[C@H]2c3cc(C(=O)N4CCCC4)n(Cc4c(CO)[nH]cc(C)c4=O)c3C[C@H]2CN1C(=O)c1ccccc1,1.8 and 0.692,-0.101 and -1.02,0.775 and -0.0485,1.22 and 0.774,1.43 and 1.42,1.92 and 1.21,1.31 and 1.1,1.78 (inactive) and -0.112 (inactive),1.54 and 0.659,1.42 and 0.314
C[N+](C)(C)CCCCCCNC(=O)[C@H]1C[C@H]2C(=O)N[C@@H](CCCC[N+](C)(C)C)C(=O)N2[C@H]1c1cccc(OCCO)c1,-0.54 and 1.52,0.5 and 0.444,-0.0546 and 0.0108,-0.232 and 0.0517,-0.004 and -0.276,0.55 and -0.353,1.2 and 1.47,3.98 (inactive) and 3.53 (inactive),0.469 and 0.696,-0.293 and 0.535
C#CCCCON=C1C[C@@H](O)[C@@H](O)[C@@H]2[C@@H]3C(=O)N(C4CCCCC4)C(=O)[C@@H]3CC[C@H]12,-0.283,0.145,-0.0423,0.612,0.784,0.717,0.793,-0.298 (inactive),0.346,-0.0994
COCn1c2ccccc2c2nnc(C(C)=O)nc21,-0.401 and -0.253,0.416 and -0.0491,-0.108 and -0.112,0.111 and 0.226,-0.0995 and 0.194,-0.325 and -0.146,-0.29 and -0.548,0.51 (inactive) and 0.697 (inactive),0.252 and -0.0637,-0.0994 and 0.0515
CC(C)=CCCC(C)=CCON=C1C[C@@H](O)[C@@H](O)[C@@H]2[C@@H]3C(=O)N([C@@H](C)c4ccccc4)C(=O)[C@@H]3CC[C@H]12,-0.372,0.384,-0.044,0.573,0.744,1.13,0.751,-0.763 (inactive),0.503,0.0627
C=CCN(CCCC)C(=O)C1N(c2c(Cl)cccc2CO)C(=O)C2C(C(=O)O)C3C=CC21O3 (stereo not given),1.38 and 0.489,-0.331 and -0.392,-0.247 and -0.307,-0.842 and -1.3,-1.17 and -1.13,-0.909 and 0.0849,-0.981 and 0.374,0.183 (inactive) and -0.987 (inactive),-0.931 and -0.719,-0.412 and -0.323
COC(=O)c1c2oc(c1C(=O)OC)C(=O)N[C@@H](Cc1ccccc1)Cn1cc(nn1)C1(CCCCC1)NC(=O)N[C@H](CO)CC2,0.345 and -0.428,-0.946 and -0.603,-0.0558 and -0.0752,0.866 and 0.262,0.395 and 0.428,1.23 and 0.0012,1.31 and 0.747,-0.818 (inactive) and -1 (inactive),0.247 and 0.182,-0.0346 and -0.13
